High-throughput results as filed in PubChem BioAssay.
In the library only some 2.5% were active in any assay of this set; here they are far more common.
MRP reversal = reversal of MRP1-mediated doxorubicin resistance, primary screen, H69AR cells, doxorubicin co-treatment; H69AR cells + 2 uM doxorubicin, CellTiter-Glo, 72 h; differential viability (reversal), % at 10 µM; actives 0.04% (n = 85,000);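 active means viability drop by adding the cancer drug above about 55%, with treated viability meeting a 40% cutoff, limit read from the data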;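 further: viability without doxorubicin minus viability with 2 µM doxorubicin for each compound; larger differential means the compound sensitizes cells more to doxorubicin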
sEH inh = soluble epoxide hydrolase inhibitors, primary screen, biochemical, human sEH; Bifunctional epoxide hydrolase 2 (Homo sapiens), P34913; recombinant human sEH enzymatic activity assay; inhibition, % at 2 µM; actives 0.34% (n = 91,000); AID 707, 2007; in the data active means inhibition above about 80%
Target sequence (P34913 whole entry, looked up): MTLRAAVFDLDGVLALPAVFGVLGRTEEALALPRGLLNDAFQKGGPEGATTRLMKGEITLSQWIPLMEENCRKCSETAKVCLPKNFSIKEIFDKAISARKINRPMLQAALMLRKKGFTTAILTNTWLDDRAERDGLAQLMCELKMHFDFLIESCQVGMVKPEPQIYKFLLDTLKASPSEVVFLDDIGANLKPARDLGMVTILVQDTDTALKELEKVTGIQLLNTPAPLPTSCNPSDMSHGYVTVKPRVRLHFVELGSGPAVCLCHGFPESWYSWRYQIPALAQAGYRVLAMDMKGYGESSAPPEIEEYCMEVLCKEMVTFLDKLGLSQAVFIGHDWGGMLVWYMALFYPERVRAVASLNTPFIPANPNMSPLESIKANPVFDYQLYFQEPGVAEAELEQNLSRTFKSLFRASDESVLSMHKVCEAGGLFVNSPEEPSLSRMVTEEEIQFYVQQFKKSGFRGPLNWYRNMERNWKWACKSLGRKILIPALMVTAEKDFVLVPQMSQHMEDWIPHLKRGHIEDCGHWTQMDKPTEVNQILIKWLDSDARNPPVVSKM
SDO1 yeast rescue = growth rescue of sdo1-depleted yeast, primary screen, S. cerevisiae, bone marrow failure model | S. cerevisiae sdo1-depleted JHY4D growth rescue, OD600 30 h; hits give high values; pdr5 snq2 efflux-pump mutant strain | actives 0.21% (n = 140,000) | AID 817, 2007 | z-score at 10 µM;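 active means z-score above 3 at both the 24 hr and the 30 hr optical density reads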;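 further: z-score against mean and SD of all compound wells on the same plate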
Measles CPE = compounds protecting cells from measles virus cytopathic effect, primary screen, measles RdRp inhibitor project, single point, MLSMR library, absorbance; Measles virus-infected cells, CPE protection; actives 1.5% (n = 140,000); protection (pct of control), % at 4 µM; in the data active means protection mostly above about 24%, no sharp cut-off; inactive means mostly below about 26%
sEH act = soluble epoxide hydrolase activators, primary screen, biochemical, human sEH; purified human sEH enzymatic activity, activator screen; Bifunctional epoxide hydrolase 2 (Homo sapiens), P34913; AID 717, 2007; activation, % at 2 µM; actives 0.04% (n = 91,000); in the data active means activation above about 37%
MRP1 act = H69AR viability gain despite doxorubicin, primary screen, MRP-1 activator project, H69AR cells, CellTiter-Glo; viability rescue; viability increase, % at 10 µM; actives 0.61% (n = 140,000);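 active means viability gain under doxorubicin at or above a set limit, the compound median plus 3 SD, cut at about 4.7% in these data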;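 further: MRP-1 overexpressing cells given doxorubicin 25 µM after compound pretreatment; 18-22 h compound pretreatment then 72 h with doxorubicin before readout; 0% = doxorubicin-only wells and 100% = vehicle-treated cells without doxorubicin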
sdo1 rescue conf = SDO1-depleted yeast growth rescue, concentration-response, diseases of bone marrow failure, JHY4D, OD600; shares compounds with SDO1 yeast rescue; S. cerevisiae JHY4D (SDO1-depleted) growth rescue, 30 h; hits give high values; efflux-deficient strain, SNQ2 and PDR5 mutated; OD recovery (no concentration beside the values); actives 44% (n = 440); AID 949, 2007;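 active means yeast growth recovered at 30 hours, either rising with dose fitted slope above 0.001 or with average optical density gain above 0.07, some results past the limit were not filed as active; inactive means growth falling with dose or no effect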;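 further: gain in OD600 from 0 h to 30 h averaged across all seven doses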
* marks the source's active call; other numbers are inactive results; · = no result given.

SMILES | MRP reversal | sEH inh | SDO1 yeast rescue | Measles CPE | sEH act | MRP1 act | sdo1 rescue conf
COc1ccc(-c2c(C)sc(NC(=O)c3ccnn3C)c2C#N)cc1 | · | · | 1.68 | 10.4 | · | -1.2 | 0.0848*
CCCCCCCC#Cc1ccccc1/C=N/S(=O)c1ccc(C)cc1 (stereo not given) | · | · | 13.4* | 4.1 | · | -2.1 | 0.0669
CCOc1ccccc1/C=N/Nc1ccccc1[N+](=O)[O-] | · | -6.2 | 1.2 | 1.0 | 4.1 | -1.9 | 0.0523
O=C(c1ccccc1)N1N=C(c2ccccc2)CC1c1ccccc1[N+](=O)[O-] (stereo not given) | · | · | -0.54 | 9.2 | · | -2.9 | ·
COC(=O)c1[nH]nc(C(=O)OC(C)(C)C)c1-c1ccccc1 | · | · | -0.52 | 5.9 | · | -0.4 | ·
CCOC(=O)c1nnn(-c2nonc2N)c1CN1CCc2ccccc2C1 | 2.0 | 4.2 | 11.2* | 37.8 | -3.0 | -2.8 | 0.106*
CSCCC(NS(=O)(=O)c1ccccc1F)C(=O)OCc1ccccc1Cl (stereo not given) | · | · | 0.13 | 7.6 | · | -2.0 | ·
Cc1c(C(=O)N/N=C/C(C)C)[nH]c2c([N+](=O)[O-])cccc12 | · | · | 0.14 | 6.3 | · | 0.5 | ·
O=C(CCCOc1ccc(Cl)cc1Cl)N/N=C/c1cccc([N+](=O)[O-])c1 | · | · | 1.32 | 11.9 | · | -5.5 | 0.0593
CNc1ccc(C2(O)C(=O)c3ccccc3C2=O)cc1 | · | · | 0.11 | 12.5 | · | -1.7 | ·
CSc1c(CC(=O)Nc2ccc(F)cc2)n(Cc2ccccc2)c2ccccc12 | · | · | -0.67 | 5.4 | · | 0.1 | ·
COc1cccc(CNC(=O)C2CCCN(S(=O)(=O)c3cccc4nonc34)C2)c1 (stereo not given) | 8.6 | -11.3 | 2.78 | 0.8 | 8.1 | -2.7 | 0.0864*
CNc1oc(-c2cccc3ccccc23)nc1C#N | -5.1 | 7.1 | 0.14 | 5.3 | -7.2 | 2.3 | ·
Cc1nn(C)c(C)c1S(=O)(=O)N1CCCC(C(=O)NC2CCCCCC2)C1 (stereo not given) | 2.6 | · | 2.38 | 37.1 | · | -3.0 | 0.0833*
O=C1NC(=S)SC1=C1CCCC1 | -4.2 | -5.8 | -1.14 | 13.1 | 8.0 | -0.7 | ·
NNC(=O)c1ccc(O)cc1O | · | · | -0.89 | 5.3 | · | 0.8 | ·
O=C(/C=C/c1cccc(Cl)c1)NCCN1CCOCC1 | · | · | 0.61 | 14.8 | · | 0.2 | ·
Cc1nc(S(=O)(=O)N2CCOCC2)c(C#N)c(C)c1Cl | -15.2 | 6.1 | 3.76* | 6.6 | -4.3 | -5.6 | 0.0867*
COc1cc(/C=N/NC(=O)c2ccoc2C)ccc1O | · | · | 2.59 | 25.2 | · | 0.9 | 0.074*
CNC(=O)c1cc2cc(OC)ccc2oc1=N | -6.4 | · | 12.2* | 7.0 | · | 0.7 | 0.102*
O=C(CCCOc1ccccc1)N1CCN(c2ccccc2)CC1 | 21.5 | 4.5 | 8.77* | 1.7 | -3.8 | 0.0 | 0.0991*
COc1ccc(CNc2nc3c(c(=O)n(Cc4ccc(Br)cc4)c(=O)n3C)n2C)cc1 | -0.3 | -12.6 | -0.01 | 14.7 | 12.8 | 5.2* | 0.0694
Cc1cc(NC(=O)c2noc3c2CCc2ccccc2-3)n(-c2ccccc2)n1 | -6.7 | · | 9.63* | 13.1 | · | -1.7 | 0.0829*
Cc1nc(-c2cccnc2)sc1C(=O)Nc1ccc(F)cc1F | · | 3.5 | 0.43 | 24.8 | 2.3 | -1.3 | ·
O=C(Nc1ccccc1C(=O)NCc1cccnc1)c1ccc(Cl)cc1Cl | · | · | -0.65 | 3.0 | · | -1.9 | ·
SMILES | MRP reversal | sEH inh | SDO1 yeast rescue | Measles CPE | sEH act | MRP1 act | sdo1 rescue conf
Cc1[nH]c2ccccc2c1C(=O)CN1CCN(C2CCCCC2)CC1 | 3.3 | -1.9 | 9.08* | 3.2 | 1.5 | -1.9 | 0.0448
COC(=O)C1CC(=O)c2sccc2C1 (stereo not given) | · | · | 1.64 | 6.3 | · | 1.5 | ·
CC(C(=O)Nc1cccnc1)N1C(=O)c2ccccc2C1=O (stereo not given) | -10.0 | · | 4.06* | 25.8 | · | -0.2 | 0.0876*
Cc1cc2c(c(=O)n1Cc1cccnc1)C(c1ccccc1)C(C#N)=C(N)O2 (stereo not given) | -7.0 | · | 5.76* | 16.5 | · | -2.4 | 0.0673
Nc1nc(NC(=O)c2ccco2)nn1-c1ccccc1 | 1.8 | · | 3.12* | 15.2 | · | -2.8 | 0.0484
CN1CC(=O)NC1=NC(=O)c1ccc(Cl)c(S(=O)(=O)N2CCCCCC2)c1 | -22.0 | 2.9 | -0.44 | 17.1 | -4.1 | -2.1 | ·
Cc1cc(Oc2ccccc2)nc2ccc(O)cc12 | · | · | -0.88 | 4.3 | · | -4.3 | ·
Cc1nnc(NC(=O)c2cccc(F)c2)s1 | · | 9.5 | 0.5 | 2.6 | -9.5 | -0.3 | ·
Cc1cc(C(=O)Nc2sc3c(c2C#N)CCC(C)C3)cs1 (stereo not given) | -6.5 | -15.0 | 2.25 | 0.7 | 13.6 | -3.1 | 0.0555
CCN(c1ccccc1)S(=O)(=O)c1ccc(OCC(=O)Nc2cc(C)on2)cc1 | 8.5 | -0.2 | -0.48 | 5.6 | 3.9 | 1.1 | ·
N#CC(C(=O)C1CCCCC1)c1nc2ccccc2[nH]1 (stereo not given) | -14.3 | -2.8 | 8.84* | 7.2 | 3.9 | -1.6 | 0.043
Cc1cc(C)nc(SCC(=O)Nc2ncc(Cc3cccc(Cl)c3)s2)n1 | · | · | 1.25 | 4.5 | · | -1.8 | 0.0906*
CCn1c(CNc2nc3ccccc3n2C(C)C)nc2ccccc21 | 23.6 | 2.1 | -0.26 | 15.7 | 1.4 | -0.8 | ·
COc1cccc(CN(C)C(=O)Nc2cccc(C(F)(F)F)c2)c1OC | · | · | -0.31 | 3.4 | · | 1.7 | ·
CC(C)Oc1ccccc1/C=N/Nc1ccccc1[N+](=O)[O-] | · | · | -0.79 | -0.3 | · | -1.3 | ·
COc1ccc(NC(=O)/C(=C/c2cccnc2)NC(=O)c2cccs2)cc1 | · | · | 1.46 | 22.1 | · | -0.8 | ·
COc1ccc(S(=O)(=O)Nc2ccc3c(c2)COC3=O)cc1OC | 20.6 | 7.0 | 1.55 | 12.4 | -5.6 | -0.3 | ·
Cc1ccc(NC(=O)COC(=O)c2csc3c2CCC(C)C3)cc1S(=O)(=O)N1CCCCC1 (stereo not given) | · | · | -0.46 | 4.1 | · | 4.6 | ·
CCC1(C)Cc2ccccc2-c2nc(NCCCO)n(-c3ccccc3)c(=O)c21 (stereo not given) | -30.2 | 0.9 | 5.82* | 1.8 | -3.5 | -4.2 | 0.074
COc1cc(OC)c(-c2c3cc(O)c(=O)cc-3oc3cc(O)c(O)cc23)cc1OC | · | · | 3.77* | · | · | 3.0 | -0.0253
O=C(Nc1cnn(Cc2ccc(Cl)c(Cl)c2)c1)c1nc2ncccn2n1 | 10.7 | -5.5 | 1.4 | 4.2 | 8.4 | -0.5 | ·
O=C(Nc1ccc(Br)cc1F)c1cccnc1 | · | · | 0.71 | 6.4 | · | -1.1 | ·
COc1cc(CNCc2ccccn2)ccc1OCc1cccc(Cl)c1 | · | -2.7 | 7.74* | 7.2 | -0.3 | -5.4 | 0.072*
